The text below walks through data of PubChem BioAssay.

Activity calls are given as the source filed them. The rule behind the calls is not given here.

The test in a line: liver-stage malaria parasite load reduction – cell-based, known kinase inhibitor set, luminescence, hepatoma host viability (AID 624392).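 Note: infected cells incubated roughly two days before readout.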 To be noted: Plasmodium liver stage in hepatoma cells, luciferase luminescence, concentration not given here; liver cell % of control: measured here: host liver cell viability; parasite % of control: stronger effect = lower value.
Consider `COc1ccc2cc(-c3c(-c4ccncc4)nc(-c4ccc(S(C)=O)cc4)n3C)ccc2c1` (stereo not drawn), for which the parasite % of control was 121% (inactive) and the liver cell % of control amounted to 117%.
The like results for `COc1ccc2cc(-c3c(-c4ccncc4)nc(-c4ccc(S(C)(=O)=O)cc4C)n3C)ccc2c1` were, in that order, 101% (inactive) and 118%.
The like results for `CN(C)CCCn1c(-c2nonc2N)nc2cnccc21` were, in that order, 124% (inactive) and 105%.
The like results for `CN1CCC(n2cnc(-c3ccc(F)cc3)c2-c2ccnc(Nc3ccccc3)n2)CC1` were, in that order, 74.5% (inactive) and 67.1%.
`CCS(=O)(=O)c1ccc(OC)c(Nc2ncc(-c3cccc(-c4ccccc4F)c3)o2)c1`: the parasite % of control is 98.4% (inactive) and the liver cell % of control is 111%.
In the same order, the values of `COC(=O)Nc1nc2ccc(Oc3ccc(NC(=O)Nc4cccc(C(=O)O)c4)cc3)cc2[nH]1` are 180% (inactive) and 122%.
The like results for `COC(=O)Nc1nc2ccc(S(=O)(=O)c3ccc(NC(=O)Nc4cc(C(F)(F)F)ccc4F)cc3)cc2[nH]1` were, in that order, 100% (inactive) and 80%.
The like results for `COc1c(C(N)=O)cc(-c2ccc(Cl)cc2)cc1-c1ccc(S(N)(=O)=O)cc1` were, in that order, 180% (inactive) and 100%.
In the case of `CN(C)CCNC(=O)Nc1ccc(N(C)c2ccnc(Nc3ccc(CS(C)(=O)=O)cc3)n2)cc1`, the parasite % of control is 94.7% (inactive) and the liver cell % of control is 111%.
With `FC(F)(F)c1cccc(-c2nn3ncccc3c2-c2ccnc(Nc3ccc4c(c3)OCCO4)n2)c1`, the liver cell % of control came out at 147% and the parasite % of control was 22.4% (inactive).
The like results for `COc1cc(N2CCN(C(C)C)CC2)ccc1Nc1nc(Nc2cccc3ncccc23)c2cc[nH]c2n1` were, in that order, 96.4% and 180% (inactive).
In the same order, the values of `NS(=O)(=O)c1ccc(NC2CC(c3cccc(O)c3)NN2)cc1` (stereo not drawn) are 92.2% and 101% (inactive).
The like results for `COc1ccccc1-c1cc(/C=C2\C(=O)Nc3ncc(Br)cc32)cc(Br)c1O` were, in that order, 102% and 116% (inactive).
Take `CS(=O)(=O)CCNCc1cc(-c2cc3c(Nc4ccc(OCc5cccc(F)c5)c(Cl)c4)ncnc3s2)cs1`: the parasite % of control was 132% (inactive) and the liver cell % of control was 91.2%.
The like results for `CCCN1CCCC(c2ccc(Nc3nc(Nc4cc(F)ccc4C(N)=O)c4cc[nH]c4n3)c(OC)c2)C1` (stereo not drawn) were, in that order, 101% (inactive) and 71%.
The like results for `COc1ccc2ncn(-c3cc(O[C@H](C)c4ccccc4C(F)(F)F)c(C(N)=O)s3)c2c1` were, in that order, 88.3% (inactive) and 75.6%.
In the same order, the values of `Nc1nc(-c2ccc(F)cc2)c(-c2ccc3ncccc3n2)s1` are 131% (inactive) and 158%.
For the molecule `Cc1ccc2[nH]c(O)c(N=Nc3ccc(S(N)(=O)=O)cc3)c2c1`, the parasite % of control is 128% (inactive) and the liver cell % of control was 164%.
In the same order, the values of `O=S1CCN(Cc2ccc(-c3ccc4ncnc(Nc5ccc(OCc6ccccc6)c(Cl)c5)c4c3)o2)CC1` are 108% (inactive) and 98.4%.
Consider `CCn1c(-c2nonc2N)nc2c(C#CC(C)(C)O)ncc(OCC3CCNCC3)c21`, for which the liver cell % of control stood at 88.1% and the parasite % of control was 91.5% (inactive).
In the same order, the values of `COc1ccc2ncnc(Nc3ccc(OCc4ccccc4)cc3)c2c1` are 120% and 92.8% (inactive).
In the same order, the values of `COc1cc(/C=N/Nc2ncnc3c2cnn3C(C)C)ccc1O` are 128% and 63.2% (inactive).
The like results for `COc1ccc(-c2ccncc2)cc1C(N)=O` were, in that order, 85.3% and 135% (inactive).
With `COc1ccc(-c2coc3ncnc(N)c23)cc1`, the liver cell % of control came out at 92.2% and the parasite % of control was 116% (inactive).
The like results for `CCNC(=O)O[C@H]1CN[C@H](C#Cc2cc3ncnc(Nc4ccc(OCc5cccc(F)c5)c(Cl)c4)c3s2)C1` were, in that order, 105% and 113% (inactive).
In the same order, the values of `Fc1ccc(Nc2nccc(-c3c(-c4ccc(C(F)(F)F)cc4)nn4ncccc34)n2)cc1F` are 121% and 125% (inactive).
The like results for `CCn1c(-c2nonc2N)nc2c(C#CC(C)(C)O)nc(OC[C@H](N)c3ccccc3)cc21` were, in that order, 91.7% and 78.3% (inactive).
On to `Cc1nnc(-c2ccc(C)c(-c3ccc(C(=O)Nc4cccc(C#N)c4)cc3)c2)o1`, for which the parasite % of control was 154% (inactive) and the liver cell % of control amounted to 117%.
On to `Oc1cccc(-c2nc(-c3ccccc3)[nH]c2-c2ccncc2)c1`, for which the liver cell % of control came to 111% and the parasite % of control was 13.2% (active).
As to `COc1ccc(-c2cc3c(N)ncnc3o2)cc1`, the parasite % of control was 203% (inactive) and the liver cell % of control was 106%.
The like results for `NS(=O)(=O)c1ccc(N=Nc2c(O)[nH]c3ccc(-c4cnco4)cc23)cc1` were, in that order, 140% (inactive) and 87.3%.
`NS(=O)(=O)c1cccc(-c2ccc3c(NC(=O)C4CC4)n[nH]c3c2)c1`: the liver cell % of control was found to be 97.5% and the parasite % of control is 241% (inactive).
The like results for `COc1cc(N2CCN(C(C)C)CC2)ccc1Nc1nc(Nc2ccc(F)cc2C(N)=O)c2cc[nH]c2n1` were, in that order, 64.4% and 792% (inactive).
In the same order, the values of `CC(C)=Cc1cccc2[nH]c(O)c(N=Nc3ccc(S(N)(=O)=O)cc3)c12` are 77.9% and 247% (inactive).
For the molecule `Cc1ccc2c(-c3ccnc(Nc4ccccc4)n3)c(-c3ccc(F)cc3)nn2n1`, the parasite % of control was 12.5% (active) and the liver cell % of control came out at 152%.
The like results for `Cc1c2ccc(N(C)c3ccnc(Nc4cccc(S(N)(=O)=O)c4)n3)cc2nn1C` were, in that order, 100% (inactive) and 94.3%.
The like results for `CNC(=O)c1cncc(/C=C/c2ccccc2Cl)c1` were, in that order, 16.8% (inactive) and 165%.
Take `COc1cc2ncnc(Nc3ccc(C)c(O)c3)c2cc1OC`: the liver cell % of control was found to be 56.5% and the parasite % of control was 110% (inactive).
Take `CC(C)c1ccc2c(N=Nc3ccc(S(N)(=O)=O)cc3)c(O)[nH]c2c1`: the parasite % of control is 160% (inactive) and the liver cell % of control was 93.4%.
